In PubChem BioAssay AID493100 (Broad Institute, 2011):
Results with a measured potency or affinity are listed apart. Results filed as inconclusive are left out. Active and inactive are the calls of the source.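 The calls were made as follows: active = decreasing signal in every run, fitted half-effect dose at most ten times the top valid dose; inconclusive = runs disagree, weak flat effect, or poor curve fit; inactive = every run inactive, signal rises included.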

Experiment: blockers of SFLLRN-triggered platelet ATP secretion – cell-based, human platelets, luminescence, dry powder, dose response (AID 493100)
Details: SFLLRN-induced ATP dense granule secretion; series mostly up to 35 µM

outcome, inactive:
CCCC(=O)Nc1cccc(NC(=O)c2cnc3ccccc3c2)c1
CCCC(=O)Nc1cccc(NC(=O)c2ccc(F)cc2)c1
CC(=O)Nc1cccc(NC(=O)c2cccc(Cl)c2)c1
O=C(Nc1cccc(NC(=O)c2ccccc2Cl)c1)c1ccco1
C/C(=N\NC(=O)C1CCCC1)c1ccc(Cl)cc1
CCCC(=O)Nc1cccc(NC(=O)c2ccc(OC)cc2)c1
CCCC(=O)Nc1cccc(NC(=O)c2ccc(S(C)(=O)=O)cc2)c1
CC(=O)Nc1cccc(NC(=O)c2ccccc2Cl)c1
CCCCC(=O)Nc1cccc(NC(=O)c2ccccc2Br)c1
CC(=O)Nc1ccc(/C=N/NC(=O)CC2CCCCC2)cc1
O=C(Nc1cccc(NC(=O)c2ccccc2Br)c1)c1ccccc1
CCCC(=O)Nc1cccc(NC(=O)c2cccnc2)c1
CCCC(=O)Nc1cccc(NC(=O)c2ccco2)c1
CCCC(=O)Nc1cccc(NC(=O)c2cccc([N+](=O)[O-])c2)c1
CCCC(=O)Nc1cccc(NC(=O)c2ccccc2OC)c1
CCCC(=O)Nc1cccc(NC(=O)c2ccc(C)cc2)c1
CC(=O)c1ccc(NC(=O)C(F)(F)F)cc1
CCCC(=O)Nc1cccc(NC(=O)c2cccc(-c3ccccc3)c2)c1
O=Cc1ccc(NC(=O)C(F)(F)F)cc1
CC(=O)Nc1c(C#N)c(-c2ccccc2)c(C#N)c(=O)n1-c1ccc(C)cc1
CCCC(=O)Nc1cccc(NC(=O)c2ccc(C(F)(F)F)cc2)c1
CCCC(=O)Nc1cccc(NC(=O)c2cccc(Oc3ccccc3)c2)c1
CCCC(=O)Nc1cccc(NC(=O)c2ccc(Cl)cc2)c1
C/C(=N\NC(=O)c1ccccc1)c1ccc(NC(=O)C(F)(F)F)cc1
NNC(=O)C1CCCC1
CC(=O)N/N=C(\C)c1ccc(NC(=O)C2CC2)cc1
CCCC(=O)Nc1cccc(NC(=O)c2cccc(S(C)(=O)=O)c2)c1
